Data taken from PubChem BioAssay (Tox21).
Inconclusive results are not listed. A call without a number means that no potency is given here. Active and inactive are the calls of the source. Unless noted, calls follow the shape of the dose curve; as a rule, active = well fitted curve in the direction sought with a large enough effect in the repeat runs; inconclusive = weak or mixed curves; inactive = no such curve, though single readings can be large; an effect the other way counts as inactive or inconclusive.

Columns and labels:
[1] = qHTS assay to identify small molecule antagonists of the estrogen receptor alpha (ER-alpha) signaling pathway using the BG1 cell line in the presence of 0.1 nM 17-beta-estradiol - cell viability counter screen (AID 1259241); also: nearly all actives have a fitted effect of over 40% in size
In short: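 CellTiter-Fluor read (30 min, 37C) on ER-alpha/ERE-luc VM7Luc4E2 cells; 22 hr compound treatment; agonist 0.1 nM E2 final; same-well multiplex.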

[2] = qHTS assay to identify small molecule antagonists of the androgen receptor (AR) signaling pathway using the MDA cell line in the presence of 0.5 nM R1881 - cell viability counter screen (AID 1259242); also: nearly all actives have a fitted effect of over 45% in size; also: potency is read from the fitted curve at half-maximal effect
In short: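 MDA-kb2 cells (MMTV-luciferase, AR/GR responsive) were treated with compounds plus 0.5 nM R1881 (final) for 16 hr at 37C, 0% CO2. Viability was then read in the same wells as live-cell protease fluorescence (CellTiter-Fluor, 30 min).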

[3] = qHTS assay to identify small molecule phospholipidosis (PLD) inducers (AID 1259344; active = well fitted curve in the direction sought with a large enough effect; an effect the other way counts as inactive or inconclusive)
In short: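 Phospholipidosis is scored by imaging LipidTOX-stained pits in HepG2 cells exposed to compound for 24 h at 37 C; pit counts and integrated intensities per well and per cell serve as outputs.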

[4] = qHTS assay to identify small molecule HDAC inhibitors - cell viability counter screen (AID 1259365); also: series mostly up to about 92 µM; nearly all actives have a fitted effect of over 50% in size
In short: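 To flag cytotoxic hits, 1,500 wild-type HCT-116 cells per well, plated the day before, receive test compounds for 2hr at 37 C before CellTiter-Glo reagent and a luminescence read.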

[5] = qHTS assay to identify small molecule antagonists of the sonic hedgehog signaling (Shh) pathway - cell viability counter screen (AID 1259367); also: nearly all actives have a fitted effect of over 55% in size; also: potency is read from the fitted curve at half-maximal effect
In short: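 Cells: 3T3 Gli1-Luc, 2,000/well, 4 hr pre-incubation. Compounds in DMSO, then conditioned medium. Incubation 24 hr, 37C, 5% CO2. CellTiter-Fluor at 23 hr, 1 hr, fluorescence.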

[6] = qHTS assay to identify small molecule agonists of the sonic hedgehog signaling (Shh) pathway (AID 1259368; calls by dose curve;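 also: NIH/3T3-derived 3T3Gli1-Luc cells carrying a stable Gli1-driven firefly luciferase reporter; series mostly up to about 92 µM; nearly all actives have a fitted effect of over 15% in size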)
In short: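 NIH/3T3-derived 3T3Gli1-Luc cells with stably integrated Gli1-driven firefly luciferase, 2,000 cells/well, compounds added after 4 hr. Incubated 24 hr at 37C, 5% CO2; luminescence read after 30 min with luciferase reagent at room temperature.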

[7] = qHTS assay to identify small molecule agonists of the androgen receptor (AR) signaling pathway in the presence of an antagonist - cell viability counter screen (AID 1259379); also: nearly all actives have a fitted effect of over 25% in size; also: potency is read from the fitted curve at half-maximal effect
In short: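 MDA-kb2 cells (MMTV-luciferase, AR/GR), 3,000/well, 5 h attachment, then 3.0 µM nilutamide (final) and compounds at 15 concentrations. Viability by CellTiter-Fluor fluorescence after 16 h at 37 °C, 0% CO2, in the reporter wells.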

[8] = qHTS assay to identify small molecule antagonists of the estrogen receptor beta (ER-beta) signaling pathway - cell viability counter screen (AID 1259382); also: nearly all actives have a fitted effect of over 55% in size; also: potency is read from the fitted curve at half-maximal effect
In short: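 ER-beta-UAS-bla HEK293T cells in 2% charcoal-stripped FBS medium, treated with compound plus 1 nM 17-beta-estradiol for 16 h at 37C. Viability read by CellTiter-Glo luminescence after 30 min at room temperature in the same wells.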

[9] = qHTS assay to identify small molecule agonists or antagonists of the thyroid stimulating hormone receptor (TSHR) signaling pathway - wild type cell line counter screen (AID 1259384; calls by dose curve)
In short: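 Counter screen in untransfected Hek293: compounds (15-point titration, triplicate) plus phosphodiesterase inhibitor Ro20-1724 added after 18 h plating; 30 min RT. Intracellular cAMP via competitive d2/cryptate immunoassay, 1 h incubation.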

[10] = molecular target: Thyrotropin receptor (Homo sapiens) (UniProt P16473); test: qHTS assay to identify small molecule antagonists of the thyroid stimulating hormone receptor (TSHR) signaling pathway (AID 1259385; calls by dose curve; also: nearly all actives have a fitted effect of over 20% in size; also: potency is read from the fitted curve at half-maximal effect)
Sequence of Thyrotropin receptor (Homo sapiens) (P16473 whole entry, looked up): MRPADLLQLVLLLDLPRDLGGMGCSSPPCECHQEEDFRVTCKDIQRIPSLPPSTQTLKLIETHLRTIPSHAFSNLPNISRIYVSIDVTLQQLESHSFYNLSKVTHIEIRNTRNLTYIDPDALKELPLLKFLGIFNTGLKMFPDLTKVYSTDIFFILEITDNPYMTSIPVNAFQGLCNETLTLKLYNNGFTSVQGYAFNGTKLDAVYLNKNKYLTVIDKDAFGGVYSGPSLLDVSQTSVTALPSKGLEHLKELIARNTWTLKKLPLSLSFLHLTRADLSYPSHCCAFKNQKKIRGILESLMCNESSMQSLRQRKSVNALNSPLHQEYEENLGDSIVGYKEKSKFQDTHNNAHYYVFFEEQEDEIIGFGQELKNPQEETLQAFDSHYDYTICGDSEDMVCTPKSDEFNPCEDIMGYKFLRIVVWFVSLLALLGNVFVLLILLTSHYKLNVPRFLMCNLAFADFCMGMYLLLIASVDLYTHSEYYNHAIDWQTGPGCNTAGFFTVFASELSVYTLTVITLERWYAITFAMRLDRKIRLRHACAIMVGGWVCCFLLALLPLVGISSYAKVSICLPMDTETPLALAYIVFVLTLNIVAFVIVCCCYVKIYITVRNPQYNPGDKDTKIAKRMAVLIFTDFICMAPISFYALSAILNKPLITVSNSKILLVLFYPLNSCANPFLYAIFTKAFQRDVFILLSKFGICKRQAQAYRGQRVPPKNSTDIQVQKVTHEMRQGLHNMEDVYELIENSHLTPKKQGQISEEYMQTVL
In short: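 Antagonist mode: compound-treated TSHR-expressing HEK293 cells were stimulated with 1.5 ng/mL TSH (final) in presence of Ro20-1724 for 30 min at RT. HTRF cAMP detection after 1 h; each compound tested at 15 concentrations, triplicate.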

[11] = qHTS assay to identify small molecule agonists of the sonic hedgehog signaling (Shh) pathway - cell viability counter screen (AID 1259366); also: nearly all actives have a fitted effect of over 50% in size; also: potency is read from the fitted curve at half-maximal effect
In short: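 Fluorescence from CellTiter-Fluor reports live cells in this counter screen. NIH/3T3-derived Gli1-Luc reporter cells receive test compounds for 24hr at 37C; reagent goes in at 23hr.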

[12] = qHTS assay to identify small molecule agonists of the estrogen receptor beta (ER-beta) signaling pathway - cell viability counter screen (AID 1259380); also: nearly all actives have a fitted effect of over 30% in size; also: potency is read from the fitted curve at half-maximal effect
In short: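 ER-beta-UAS-bla HEK293T cells in medium with 2% charcoal-stripped FBS, pre-incubated 6 hr, then treated 16 hr at 37C. Cytotoxicity read in the same wells by CellTiter-Glo luminescence after 30 min at room temperature.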

[13] = molecular target: Estrogen receptor beta (Homo sapiens) (UniProt Q92731); test: qHTS assay to identify small molecule agonists of the estrogen receptor beta (ER-beta) signaling pathway (AID 1259377; active = well fitted activation curve with a large enough effect in the signal ratio in the repeat runs, not every such curve was filed as active; the % refers to the signal ratio; also: potency is read from the fitted curve at half-maximal effect)
Sequence of Estrogen receptor beta (Homo sapiens) (Q92731 whole entry, looked up): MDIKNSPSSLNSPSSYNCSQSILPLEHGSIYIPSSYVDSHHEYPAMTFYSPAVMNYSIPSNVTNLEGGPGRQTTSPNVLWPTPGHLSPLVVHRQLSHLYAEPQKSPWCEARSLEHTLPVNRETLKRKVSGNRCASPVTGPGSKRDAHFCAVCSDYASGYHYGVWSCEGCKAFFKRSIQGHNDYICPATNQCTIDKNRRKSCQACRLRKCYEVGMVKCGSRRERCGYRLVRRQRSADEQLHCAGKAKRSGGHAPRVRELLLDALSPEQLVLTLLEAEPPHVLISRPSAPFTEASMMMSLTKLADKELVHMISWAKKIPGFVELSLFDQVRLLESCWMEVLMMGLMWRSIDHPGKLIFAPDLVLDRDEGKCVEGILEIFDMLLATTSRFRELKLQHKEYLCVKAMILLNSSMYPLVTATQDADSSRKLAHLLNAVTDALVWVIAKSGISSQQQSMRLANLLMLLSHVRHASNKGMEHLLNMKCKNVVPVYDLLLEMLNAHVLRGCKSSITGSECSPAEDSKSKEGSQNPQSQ
In short: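 Screening used GripTite ER-beta-UAS-bla cells held in 2% charcoal-stripped FBS medium. After overnight (16 hr) compound incubation at 37C, beta-lactamase activity was detected with a FRET substrate by fluorescence.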

[14] = molecular target: Estrogen receptor (Homo sapiens) (UniProt P03372); test: qHTS assay to identify small molecule agonists of the estrogen receptor alpha (ER-alpha) signaling pathway in the presence of an antagonist (AID 1259383; calls by dose curve; also: nearly all actives have a fitted effect of over 15% in size; also: potency is read from the fitted curve at half-maximal effect; as to activation: top concentration of the series differs between compounds)
Sequence of Estrogen receptor (Homo sapiens) (P03372 whole entry, looked up): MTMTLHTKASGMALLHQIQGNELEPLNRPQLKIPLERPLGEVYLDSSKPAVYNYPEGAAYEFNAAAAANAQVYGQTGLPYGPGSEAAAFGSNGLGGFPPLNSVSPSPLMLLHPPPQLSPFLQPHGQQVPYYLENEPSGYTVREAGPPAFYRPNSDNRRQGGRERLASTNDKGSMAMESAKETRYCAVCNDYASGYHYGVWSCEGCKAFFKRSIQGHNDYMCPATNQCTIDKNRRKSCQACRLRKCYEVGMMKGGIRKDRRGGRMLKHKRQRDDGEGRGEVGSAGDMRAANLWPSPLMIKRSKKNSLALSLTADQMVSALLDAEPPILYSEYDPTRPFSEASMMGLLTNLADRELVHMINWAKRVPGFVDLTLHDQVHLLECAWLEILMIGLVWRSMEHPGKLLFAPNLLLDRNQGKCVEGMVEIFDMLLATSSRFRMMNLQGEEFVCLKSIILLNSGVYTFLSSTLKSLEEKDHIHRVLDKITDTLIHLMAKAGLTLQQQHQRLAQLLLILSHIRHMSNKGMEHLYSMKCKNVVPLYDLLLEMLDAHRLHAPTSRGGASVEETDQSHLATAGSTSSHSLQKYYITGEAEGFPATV
In short: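 VM7Luc4E2 cells express endogenous full-length ER-alpha with an ERE-luciferase reporter and were hormone-deprived for 5 days. Compounds at 15 concentrations were added with 10.0nM ICI-182,780 for 22hr at 37C. Luminescence was read with ONE-Glo.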

[15] = molecular target: Androgen receptor (Homo sapiens) (UniProt P10275); test: qHTS assay to identify small molecule antagonists of the androgen receptor (AR) signaling pathway using the MDA cell line in the presence of 0.5 nM R1881 (AID 1259243); also: potency is read from the fitted curve at half-maximal effect; nearly all actives have a fitted effect of over 50% in size
Sequence of Androgen receptor (Homo sapiens) (P10275 whole entry, looked up): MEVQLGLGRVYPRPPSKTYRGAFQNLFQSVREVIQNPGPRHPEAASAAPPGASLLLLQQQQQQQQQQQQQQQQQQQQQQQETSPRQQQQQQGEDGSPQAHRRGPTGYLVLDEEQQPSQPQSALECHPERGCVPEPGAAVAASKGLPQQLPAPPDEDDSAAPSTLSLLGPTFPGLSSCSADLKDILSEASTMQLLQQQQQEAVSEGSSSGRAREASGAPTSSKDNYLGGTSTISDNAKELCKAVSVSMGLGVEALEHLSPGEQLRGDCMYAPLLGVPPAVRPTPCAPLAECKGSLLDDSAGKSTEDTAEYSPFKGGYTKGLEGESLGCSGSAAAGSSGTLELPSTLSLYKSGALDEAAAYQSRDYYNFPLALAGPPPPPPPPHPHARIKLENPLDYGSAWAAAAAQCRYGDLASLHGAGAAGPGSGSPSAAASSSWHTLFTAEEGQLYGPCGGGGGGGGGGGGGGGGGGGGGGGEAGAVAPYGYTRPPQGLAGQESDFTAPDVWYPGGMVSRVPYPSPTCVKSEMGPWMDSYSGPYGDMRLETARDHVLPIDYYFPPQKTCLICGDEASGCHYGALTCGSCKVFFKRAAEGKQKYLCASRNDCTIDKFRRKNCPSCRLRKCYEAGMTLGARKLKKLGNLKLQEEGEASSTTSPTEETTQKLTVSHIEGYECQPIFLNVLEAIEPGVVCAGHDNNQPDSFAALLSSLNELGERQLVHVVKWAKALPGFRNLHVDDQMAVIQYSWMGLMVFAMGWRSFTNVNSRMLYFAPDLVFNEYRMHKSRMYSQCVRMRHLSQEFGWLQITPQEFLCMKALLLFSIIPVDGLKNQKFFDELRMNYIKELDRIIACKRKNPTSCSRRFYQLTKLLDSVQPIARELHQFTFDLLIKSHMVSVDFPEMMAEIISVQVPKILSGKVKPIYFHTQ
In short: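 MDA-kb2 cells (MMTV-luciferase, responsive to AR and GR) at 3,000/well, rested 5 h at 37C, 0% CO2, then given compounds plus 0.5 nM R1881 (final) for 16 hr. Luciferase read with ONE-Glo after 30 min at room temperature.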

[16] = molecular target: Estrogen receptor (Homo sapiens) (UniProt P03372); test: qHTS assay to identify small molecule antagonists of the estrogen receptor alpha (ER-alpha) signaling pathway using the BG1 cell line in the presence of 0.1 nM 17-beta-estradiol (AID 1259244); also: potency is read from the fitted curve at half-maximal effect; nearly all actives have a fitted effect of over 50% in size
In short: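 VM7Luc4E2 cells (endogenous full-length ER-alpha, 4×ERE-luciferase), kept 5 days in phenol red-free, charcoal-stripped FBS medium; 4,000 cells/well. Compounds added with 0.1 nM (final) 17beta-estradiol, 22 hr at 37C; luminescence read with ONE-Glo after 30 min.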

[17] = qHTS assay to identify small molecule HDAC inhibitors (AID 1259364); also: top concentration of the series differs between compounds; nearly all actives have a fitted effect of over 45% in size
In short: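 Wild-type HCT-116 cells, plated overnight at 37 C, exposed to compounds 2 hr at 37 C; luminogenic HDAC-Glo substrate then added 30 min at room temperature. Luminescence reports relative endogenous class I/II HDAC activity.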

[18] = molecular target: Estrogen receptor beta (Homo sapiens) (UniProt Q92731); test: qHTS assay to identify small molecule antagonists of the estrogen receptor beta (ER-beta) signaling pathway (AID 1259378; active = well fitted inhibition curve with a large enough effect in the signal ratio in the repeat runs, not every such curve was filed as active; the % refers to the signal ratio; also: potency is read from the fitted curve at half-maximal effect)
In short: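 Antagonist mode: compounds added to beta-lactamase reporter HEK293T ER-beta-UAS cells stimulated with E2 (1nM final), 16 hr at 37C. LiveBLAzer B/G FRET substrate, 2 hours room temperature, fluorescence read-out.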

[19] = molecular target: Androgen receptor (Homo sapiens) (UniProt P10275); test: qHTS assay to identify small molecule agonists of the androgen receptor (AR) signaling pathway in the presence of an antagonist (AID 1259381; calls by dose curve; also: nearly all actives have a fitted effect of over 15% in size)
In short: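 MDA-kb2 cells carrying MMTV-luciferase (AR/GR responsive), 3,000 cells/well, co-treated with 3.0 uM nilutamide final. Compounds at 15 concentrations, 16 hr at 37C without CO2. Luciferase luminescence read after 30 min with ONE-Glo.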

[20] = qHTS assay to identify small molecule antagonists of the sonic hedgehog signaling (Shh) pathway (AID 1259369; calls by dose curve; also: nearly all actives have a fitted effect of over 45% in size)
In short: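 NIH/3T3-derived Gli1-Luc reporter cells plated 4 h, dosed with compound, then stimulated with conditioned medium for 24 h at 37 C. Firefly luciferase luminescence read after 30 min with detection reagent at room temperature.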

| SMILES | Potency [1] | Potency [2] | Potency [3] | outcome [4] | Potency [5] | outcome [6] | Potency [7] | Potency [8] | Potency [9] | Potency [10] | Potency [11] | Potency [12] | Potency [13] | Potency [14] | Potency [15] | Potency [16] | Potency [17] | Potency [18] | Potency [19] | Potency [20] |
| --- | --- | --- | --- | --- | --- | --- | --- | --- | --- | --- | --- | --- | --- | --- | --- | --- | --- | --- | --- | --- |
| C[C@@H](C1=C(CCN(C)C)Cc2ccccc21)c1ccccn1 | inactive | inactive | inactive | inactive | inactive | inactive | inactive | inactive | inactive | inactive |  |  |  |  |  |  |  |  |  |  |
| CN(C)C/C=C(/c1ccc(Br)cc1)c1cccnc1 | inactive | inactive | inactive | inactive | inactive |  | inactive | inactive | inactive | inactive | inactive | inactive |  |  |  |  |  |  |  |  |
| CN1CCN(C2=Nc3cc(Cl)ccc3Nc3ccccc32)CC1 | inactive | inactive |  | inactive |  |  | inactive |  | inactive | inactive | 13.3 µM (active) | 29.8 µM (active) | inactive | inactive |  |  |  |  |  |  |
| CC(C)(C)c1cc(O)c(C(C)(C)C)cc1O |  | 54.5 µM (active) |  | inactive |  | inactive | 54.5 µM (active) | inactive | inactive | 61.1 µM (active) | 61.1 µM (active) |  |  | inactive | 19.3 µM (active) | 43.3 µM (active) | inactive | 30.6 µM (active) | inactive |  |
| N#Cc1c(F)cccc1F | inactive | inactive |  | inactive | inactive | inactive | inactive | inactive | inactive | inactive | inactive | inactive |  |  |  |  |  |  |  |  |
| CCN(CC)CCOc1ccc2c(c1)C(=O)c1cc(OCCN(CC)CC)ccc1-2 | inactive |  |  | inactive | inactive | inactive | 13.3 µM (active) | 18.8 µM (active) |  |  | inactive | 18.8 µM (active) |  |  |  |  | inactive |  |  |  |
| O=C(c1ccc(O)cc1)c1ccc(O)cc1 | inactive | inactive |  | inactive |  | inactive | inactive | inactive |  | inactive | inactive | inactive | 6.11 µM (active) | 21.7 µM (active) |  |  |  | inactive | inactive |  |
| CC(C)CCCCCCOC(=O)c1ccc(C(=O)OCCCCCCC(C)C)c(C(=O)OCCCCCCC(C)C)c1 | inactive | inactive |  | inactive | inactive |  |  | inactive | inactive | inactive | inactive | inactive | inactive |  |  |  | inactive | inactive |  |  |
| CCCCCC/C=C/C=O |  | inactive |  | inactive | inactive | inactive | inactive | inactive |  |  | inactive | inactive |  |  |  |  | inactive |  |  |  |
| CC(C)(C)c1cc(CCC(=O)OCC(COC(=O)CCc2cc(C(C)(C)C)c(O)c(C(C)(C)C)c2)(COC(=O)CCc2cc(C(C)(C)C)c(O)c(C(C)(C)C)c2)COC(=O)CCc2cc(C(C)(C)C)c(O)c(C(C)(C)C)c2)cc(C(C)(C)C)c1O | inactive | inactive |  | inactive | inactive |  | inactive | inactive | inactive | inactive | inactive | inactive |  | inactive |  |  |  | inactive |  | inactive |
| COCCCCCCCCOCCC[Si](C)(O[Si](C)(C)C)O[Si](C)(C)C |  |  |  | inactive | inactive | inactive |  | inactive | inactive | inactive | inactive |  | inactive | inactive |  |  | inactive |  |  | inactive |
| CN1CCC(=C2c3ccccc3CCc3sccc32)CC1 | inactive | inactive |  | inactive | inactive |  |  | 21.1 µM (active) | inactive | inactive | inactive | 26.6 µM (active) | inactive | inactive |  |  | inactive |  |  |  |
| O=C(Cl)c1c(Cl)cccc1Cl | inactive | inactive |  | inactive | inactive | inactive | inactive | inactive | inactive | inactive | inactive | inactive |  | inactive |  |  | inactive |  |  |  |
| COc1cc(C(C)(C)C)c(O)c(C(C)(C)C)c1 | inactive | inactive |  | inactive | inactive | inactive | inactive | inactive | inactive | inactive | inactive | inactive |  |  |  |  | inactive |  |  |  |
| CC1=CCC(C(C)C)C=C1 (configuration not stated) | inactive | inactive |  | inactive | inactive |  | inactive | inactive |  |  | inactive | inactive |  | inactive |  |  |  |  |  | inactive |
| Cc1ccc(O)c([C@H](CCN(C(C)C)C(C)C)c2ccccc2)c1 | inactive |  | inactive | inactive | inactive | inactive |  |  | inactive | inactive | inactive | 26.6 µM (active) |  |  |  |  | inactive | inactive |  |  |
| Cc1cccc(C(C)(C)C)c1O | inactive | inactive |  | inactive | inactive |  | inactive | inactive |  |  | inactive | inactive | inactive | inactive |  |  | inactive | inactive |  | inactive |
| NC(N)=N/N=C/c1c(Cl)cccc1Cl |  |  |  | inactive | 10.6 µM (active) | inactive |  |  | inactive | inactive | 11.9 µM (active) | 29.8 µM (active) |  | inactive | 23.7 µM (active) |  | inactive |  | inactive |  |
| CC(=O)c1c(C)c([N+](=O)[O-])c(C(C)(C)C)c([N+](=O)[O-])c1C | inactive | inactive |  | inactive | inactive | inactive | inactive | inactive | inactive | inactive | inactive | inactive |  |  |  |  |  |  |  | inactive |
